Tests used:
Test in all cases: DAPPL (digital affinity profiling via proximity ligation, sequencing); 10 mM Tris-HCl pH 7.5, 50 mM NaCl, 1 mM DTT, 4% glycerol, room temperature, 30 min; GST-TFs on glutathione beads, 16-mer random dsDNA library, 0.1% formaldehyde crosslink after washing; high values mean tight binding
[1] = biological target: T1, FLI1 (Homo sapiens, UniProt Q01543 1-452); details: protein: recombinant; tags: N-terminal GST; dsDNA, one strand shown
T1 sequence: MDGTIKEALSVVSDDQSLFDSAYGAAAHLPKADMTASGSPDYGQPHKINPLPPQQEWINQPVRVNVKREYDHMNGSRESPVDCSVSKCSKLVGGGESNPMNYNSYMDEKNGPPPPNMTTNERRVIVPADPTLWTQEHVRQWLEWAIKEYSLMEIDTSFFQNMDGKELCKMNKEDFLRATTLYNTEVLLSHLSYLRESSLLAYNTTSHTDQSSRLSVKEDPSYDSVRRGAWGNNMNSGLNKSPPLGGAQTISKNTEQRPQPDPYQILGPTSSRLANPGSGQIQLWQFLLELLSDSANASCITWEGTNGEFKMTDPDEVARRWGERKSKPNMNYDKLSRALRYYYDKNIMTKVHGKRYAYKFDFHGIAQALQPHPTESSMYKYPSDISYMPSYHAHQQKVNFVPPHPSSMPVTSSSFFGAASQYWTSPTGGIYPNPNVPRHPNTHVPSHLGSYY
Outline: (§1)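 After expression in yeast as GST fusions, human transcription factors were bound to glutathione beads, DNA-barcoded and mixed with a tag-only sample. The pools were incubated with 200 nmole of a 16-mer random double-stranded DNA library in Tris/NaCl/DTT/glycerol buffer (30 min, room temperature), washed and crosslinked with 0.1% formaldehyde. Proximity ligation with BsaI/T4 ligase ran for 1 h at 37 °C, before PCR amplification and sequencing on an Illumina NextSeq500. Binding signal is a hexamer's read frequency for a factor divided by its frequency for the tag-only sample.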

[2] = biological target: T2, ELK1 (Homo sapiens, UniProt P19419 1-428); details: protein: recombinant; tags: N-terminal GST; dsDNA, one strand shown
T2 sequence: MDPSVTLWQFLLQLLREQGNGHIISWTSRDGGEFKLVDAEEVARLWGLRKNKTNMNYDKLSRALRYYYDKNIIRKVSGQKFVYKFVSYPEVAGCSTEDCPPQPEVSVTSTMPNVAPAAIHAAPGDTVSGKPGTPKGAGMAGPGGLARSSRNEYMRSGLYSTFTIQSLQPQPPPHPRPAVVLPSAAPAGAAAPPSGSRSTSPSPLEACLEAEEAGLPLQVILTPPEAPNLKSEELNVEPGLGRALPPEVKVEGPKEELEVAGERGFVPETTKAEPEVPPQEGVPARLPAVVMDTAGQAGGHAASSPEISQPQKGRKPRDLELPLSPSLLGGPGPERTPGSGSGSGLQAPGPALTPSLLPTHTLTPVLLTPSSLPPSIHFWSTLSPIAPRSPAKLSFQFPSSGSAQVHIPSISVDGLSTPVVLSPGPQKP
Outline: as §1

[3] = biological target: T3, GABPA (Homo sapiens, UniProt Q06546 1-454); details: protein: recombinant; tags: N-terminal GST; dsDNA, one strand shown
T3 sequence: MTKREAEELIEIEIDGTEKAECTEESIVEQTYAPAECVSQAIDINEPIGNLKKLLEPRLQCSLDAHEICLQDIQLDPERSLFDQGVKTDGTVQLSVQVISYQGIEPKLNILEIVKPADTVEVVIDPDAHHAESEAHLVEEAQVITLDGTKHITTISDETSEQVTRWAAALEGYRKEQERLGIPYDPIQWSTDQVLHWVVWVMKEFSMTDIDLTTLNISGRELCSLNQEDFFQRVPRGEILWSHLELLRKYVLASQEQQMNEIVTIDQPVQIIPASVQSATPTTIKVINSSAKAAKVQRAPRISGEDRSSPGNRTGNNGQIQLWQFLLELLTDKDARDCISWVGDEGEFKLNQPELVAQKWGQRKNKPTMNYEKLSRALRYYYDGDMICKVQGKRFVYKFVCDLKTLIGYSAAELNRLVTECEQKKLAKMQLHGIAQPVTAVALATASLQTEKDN
Outline: as §1

[4] = biological target: T4, ERG (Homo sapiens, UniProt P11308 1-479); details: protein: recombinant; tags: N-terminal GST; dsDNA, one strand shown
T4 sequence: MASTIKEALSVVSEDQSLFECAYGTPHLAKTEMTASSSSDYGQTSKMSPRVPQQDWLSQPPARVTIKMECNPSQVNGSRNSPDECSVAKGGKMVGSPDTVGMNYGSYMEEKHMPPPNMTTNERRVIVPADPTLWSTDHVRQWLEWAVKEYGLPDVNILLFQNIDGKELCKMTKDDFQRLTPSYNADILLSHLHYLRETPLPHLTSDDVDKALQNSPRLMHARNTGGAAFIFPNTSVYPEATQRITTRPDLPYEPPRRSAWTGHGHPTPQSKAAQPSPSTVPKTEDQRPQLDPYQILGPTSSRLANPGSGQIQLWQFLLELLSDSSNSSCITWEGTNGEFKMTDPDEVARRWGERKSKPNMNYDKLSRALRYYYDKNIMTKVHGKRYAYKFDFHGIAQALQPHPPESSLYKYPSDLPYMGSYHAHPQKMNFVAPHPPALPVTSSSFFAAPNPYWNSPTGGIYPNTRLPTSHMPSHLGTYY
Outline: as §1

[5] = biological target: ELF1 (Homo sapiens, UniProt P32519 1-619); details: protein: recombinant; tags: N-terminal GST; dsDNA, one strand shown
Chain of ELF1 (P32519 whole entry): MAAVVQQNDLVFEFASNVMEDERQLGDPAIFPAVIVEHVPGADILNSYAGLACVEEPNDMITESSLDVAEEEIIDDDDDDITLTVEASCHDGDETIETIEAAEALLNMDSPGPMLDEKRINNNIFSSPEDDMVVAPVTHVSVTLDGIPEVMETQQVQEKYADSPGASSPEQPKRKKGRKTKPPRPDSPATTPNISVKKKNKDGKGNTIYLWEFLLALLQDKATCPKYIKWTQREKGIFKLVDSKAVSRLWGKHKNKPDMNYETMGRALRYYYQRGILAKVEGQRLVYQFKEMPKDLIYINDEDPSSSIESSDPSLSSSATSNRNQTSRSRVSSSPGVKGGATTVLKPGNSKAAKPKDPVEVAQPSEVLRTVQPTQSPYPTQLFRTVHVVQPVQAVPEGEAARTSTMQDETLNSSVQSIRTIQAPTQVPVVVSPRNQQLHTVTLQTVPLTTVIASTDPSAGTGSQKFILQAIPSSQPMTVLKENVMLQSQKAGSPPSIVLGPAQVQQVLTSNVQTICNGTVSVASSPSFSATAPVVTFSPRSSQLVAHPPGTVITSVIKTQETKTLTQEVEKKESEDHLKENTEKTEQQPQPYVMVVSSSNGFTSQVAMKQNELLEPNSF
Outline: as §1

[6] = biological target: T5, EHF (Homo sapiens, UniProt Q9NZC4 1-300); details: protein: recombinant; tags: N-terminal GST; dsDNA, one strand shown
T5 sequence: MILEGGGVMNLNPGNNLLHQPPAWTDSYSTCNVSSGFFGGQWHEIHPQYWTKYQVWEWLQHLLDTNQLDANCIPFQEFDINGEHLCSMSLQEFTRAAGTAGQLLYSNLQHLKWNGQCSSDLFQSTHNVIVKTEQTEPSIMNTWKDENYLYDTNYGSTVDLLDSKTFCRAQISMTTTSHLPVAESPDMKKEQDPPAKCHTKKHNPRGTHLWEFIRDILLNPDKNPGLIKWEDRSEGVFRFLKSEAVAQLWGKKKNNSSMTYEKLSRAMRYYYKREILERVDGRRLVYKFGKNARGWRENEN
Outline: as §1

[7] = biological target: SPI1 (Homo sapiens, UniProt P17947 1-270); details: protein: recombinant; tags: N-terminal GST; dsDNA, one strand shown
Outline: as §1

[8] = biological target: SPIB (Homo sapiens, UniProt Q01892 1-262); details: protein: recombinant; tags: N-terminal GST; dsDNA, one strand shown
Chain of SPIB (Q01892 whole entry): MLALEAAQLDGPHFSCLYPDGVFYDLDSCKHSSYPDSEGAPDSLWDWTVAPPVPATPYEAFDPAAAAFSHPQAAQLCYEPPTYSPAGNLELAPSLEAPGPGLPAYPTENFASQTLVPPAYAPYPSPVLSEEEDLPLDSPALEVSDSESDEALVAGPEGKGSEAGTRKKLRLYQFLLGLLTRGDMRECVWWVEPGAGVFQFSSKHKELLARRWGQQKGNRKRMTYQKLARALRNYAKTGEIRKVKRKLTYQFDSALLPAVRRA
Outline: as §1

[9] = biological target: T6, ELK3 (Homo sapiens, UniProt P41970 1-407); details: protein: recombinant; tags: N-terminal GST; dsDNA, one strand shown
T6 sequence: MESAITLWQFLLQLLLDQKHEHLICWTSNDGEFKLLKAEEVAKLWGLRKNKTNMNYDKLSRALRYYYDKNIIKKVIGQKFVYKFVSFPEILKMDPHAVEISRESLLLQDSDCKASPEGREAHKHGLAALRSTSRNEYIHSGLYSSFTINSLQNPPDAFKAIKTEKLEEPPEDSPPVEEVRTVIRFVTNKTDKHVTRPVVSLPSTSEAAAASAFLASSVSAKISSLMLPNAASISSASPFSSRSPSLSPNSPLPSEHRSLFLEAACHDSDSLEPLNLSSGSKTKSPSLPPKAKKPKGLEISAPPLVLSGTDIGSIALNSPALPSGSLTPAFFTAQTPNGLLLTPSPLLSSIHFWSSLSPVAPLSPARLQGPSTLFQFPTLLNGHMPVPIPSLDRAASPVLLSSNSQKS
Outline: as §1

[10] = biological target: T7, FEV (Homo sapiens, UniProt Q99581 1-238); details: protein: recombinant; tags: N-terminal GST; dsDNA, one strand shown
T7 sequence: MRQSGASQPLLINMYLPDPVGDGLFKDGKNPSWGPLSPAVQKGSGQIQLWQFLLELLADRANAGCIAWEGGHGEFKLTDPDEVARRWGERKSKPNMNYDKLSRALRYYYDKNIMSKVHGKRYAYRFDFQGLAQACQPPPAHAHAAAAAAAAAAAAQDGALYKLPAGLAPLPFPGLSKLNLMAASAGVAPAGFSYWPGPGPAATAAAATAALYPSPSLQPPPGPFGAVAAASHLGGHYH
Outline: as §1

[11] = biological target: ETV5 (Homo sapiens, UniProt P41161 1-510); details: protein: recombinant; tags: N-terminal GST; dsDNA, one strand shown
Chain of ETV5 (P41161 whole entry): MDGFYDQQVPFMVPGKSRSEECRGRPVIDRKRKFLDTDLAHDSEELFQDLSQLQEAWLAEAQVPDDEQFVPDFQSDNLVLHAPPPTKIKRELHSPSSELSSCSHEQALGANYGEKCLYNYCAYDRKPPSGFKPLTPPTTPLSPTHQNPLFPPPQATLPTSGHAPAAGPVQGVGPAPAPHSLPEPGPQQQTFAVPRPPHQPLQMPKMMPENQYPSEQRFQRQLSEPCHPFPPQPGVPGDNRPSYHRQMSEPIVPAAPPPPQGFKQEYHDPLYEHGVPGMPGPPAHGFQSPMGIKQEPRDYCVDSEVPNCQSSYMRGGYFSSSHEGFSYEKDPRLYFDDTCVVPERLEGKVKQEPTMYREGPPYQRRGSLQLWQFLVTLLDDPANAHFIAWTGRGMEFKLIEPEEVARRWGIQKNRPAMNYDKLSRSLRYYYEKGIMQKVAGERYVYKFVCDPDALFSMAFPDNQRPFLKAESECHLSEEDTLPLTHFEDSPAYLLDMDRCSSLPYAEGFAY
Outline: as §1

[12] = biological target: HSF1 (Homo sapiens, UniProt Q00613 1-529); details: protein: recombinant; tags: N-terminal GST; chain copies: 3; dsDNA, one strand shown
Chain of HSF1 (Q00613 whole entry): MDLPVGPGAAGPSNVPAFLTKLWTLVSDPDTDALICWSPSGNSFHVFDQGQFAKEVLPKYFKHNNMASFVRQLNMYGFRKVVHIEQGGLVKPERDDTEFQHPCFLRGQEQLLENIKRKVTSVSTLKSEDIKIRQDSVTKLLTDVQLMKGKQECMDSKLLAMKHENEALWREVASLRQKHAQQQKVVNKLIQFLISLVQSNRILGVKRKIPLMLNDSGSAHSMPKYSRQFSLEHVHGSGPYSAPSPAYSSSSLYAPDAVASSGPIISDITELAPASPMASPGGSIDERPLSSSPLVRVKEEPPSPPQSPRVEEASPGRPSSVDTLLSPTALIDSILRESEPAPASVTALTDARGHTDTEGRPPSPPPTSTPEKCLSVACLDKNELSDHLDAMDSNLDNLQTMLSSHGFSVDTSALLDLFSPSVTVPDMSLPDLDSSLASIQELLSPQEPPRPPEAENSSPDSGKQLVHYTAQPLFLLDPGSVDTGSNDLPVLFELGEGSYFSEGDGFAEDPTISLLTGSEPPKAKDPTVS
Outline: as §1

[13] = biological target: T8, SPIC (Homo sapiens, UniProt Q8N5J4 1-248); details: protein: recombinant; tags: N-terminal GST; dsDNA, one strand shown
T8 sequence: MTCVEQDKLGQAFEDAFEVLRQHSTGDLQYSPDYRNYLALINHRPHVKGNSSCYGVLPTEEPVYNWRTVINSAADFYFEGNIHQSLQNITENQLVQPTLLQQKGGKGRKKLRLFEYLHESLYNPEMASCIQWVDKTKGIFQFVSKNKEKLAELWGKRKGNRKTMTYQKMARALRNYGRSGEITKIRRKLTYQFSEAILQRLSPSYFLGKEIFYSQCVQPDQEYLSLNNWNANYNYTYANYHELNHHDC
Outline: as §1

[14] = biological target: ELF4 (Homo sapiens, UniProt Q99607 1-663); details: protein: recombinant; tags: N-terminal GST; dsDNA, one strand shown
Chain of ELF4 (Q99607 whole entry): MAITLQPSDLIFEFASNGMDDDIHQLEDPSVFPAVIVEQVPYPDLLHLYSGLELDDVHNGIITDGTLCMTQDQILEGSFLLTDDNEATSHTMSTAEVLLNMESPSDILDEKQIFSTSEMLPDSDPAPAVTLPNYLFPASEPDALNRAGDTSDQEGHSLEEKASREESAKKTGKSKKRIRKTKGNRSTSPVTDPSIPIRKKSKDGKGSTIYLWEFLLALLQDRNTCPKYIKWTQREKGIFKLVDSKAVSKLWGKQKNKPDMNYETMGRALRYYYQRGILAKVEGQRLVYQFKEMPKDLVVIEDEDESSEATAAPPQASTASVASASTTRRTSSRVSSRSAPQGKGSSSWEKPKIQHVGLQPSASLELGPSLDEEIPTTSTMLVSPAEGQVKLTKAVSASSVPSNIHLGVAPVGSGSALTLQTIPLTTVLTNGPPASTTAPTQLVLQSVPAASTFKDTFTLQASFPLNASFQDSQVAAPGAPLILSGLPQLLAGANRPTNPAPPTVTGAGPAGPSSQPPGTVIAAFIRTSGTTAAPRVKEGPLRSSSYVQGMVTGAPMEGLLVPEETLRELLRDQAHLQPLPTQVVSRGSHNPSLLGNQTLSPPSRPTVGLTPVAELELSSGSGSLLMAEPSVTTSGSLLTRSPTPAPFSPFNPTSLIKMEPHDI
Outline: as §1

[15] = biological target: T9, ELK4 (Homo sapiens, UniProt P28324-2 1-405); details: protein: recombinant; tags: N-terminal GST; dsDNA, one strand shown
T9 sequence: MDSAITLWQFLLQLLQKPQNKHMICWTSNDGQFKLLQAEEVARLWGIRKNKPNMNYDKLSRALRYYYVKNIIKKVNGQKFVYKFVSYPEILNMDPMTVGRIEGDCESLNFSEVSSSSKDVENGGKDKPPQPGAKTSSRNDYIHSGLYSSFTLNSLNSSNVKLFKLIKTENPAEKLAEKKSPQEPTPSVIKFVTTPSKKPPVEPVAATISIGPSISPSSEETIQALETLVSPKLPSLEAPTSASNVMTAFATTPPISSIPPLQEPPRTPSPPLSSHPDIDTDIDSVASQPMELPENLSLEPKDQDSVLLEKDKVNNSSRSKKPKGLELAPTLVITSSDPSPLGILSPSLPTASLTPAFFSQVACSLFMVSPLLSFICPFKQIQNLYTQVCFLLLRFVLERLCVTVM
Outline: as §1

[16] = biological target: T10, ETV2 (Homo sapiens, UniProt O00321 1-342); details: protein: recombinant; tags: N-terminal GST; dsDNA, one strand shown
T10 sequence: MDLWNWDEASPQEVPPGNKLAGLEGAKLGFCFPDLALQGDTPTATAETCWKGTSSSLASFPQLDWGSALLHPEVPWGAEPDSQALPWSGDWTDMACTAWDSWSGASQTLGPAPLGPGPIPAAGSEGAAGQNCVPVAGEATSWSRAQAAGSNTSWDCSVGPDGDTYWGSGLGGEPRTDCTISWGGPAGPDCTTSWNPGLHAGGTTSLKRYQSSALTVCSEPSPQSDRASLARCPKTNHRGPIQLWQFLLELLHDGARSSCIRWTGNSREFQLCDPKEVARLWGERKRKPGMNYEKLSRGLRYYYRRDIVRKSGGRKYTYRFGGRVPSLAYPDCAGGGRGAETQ
Outline: as §1

[17] = biological target: T11, ELF3 (Homo sapiens, UniProt P78545 1-371); details: protein: recombinant; tags: N-terminal GST; dsDNA, one strand shown
T11 sequence: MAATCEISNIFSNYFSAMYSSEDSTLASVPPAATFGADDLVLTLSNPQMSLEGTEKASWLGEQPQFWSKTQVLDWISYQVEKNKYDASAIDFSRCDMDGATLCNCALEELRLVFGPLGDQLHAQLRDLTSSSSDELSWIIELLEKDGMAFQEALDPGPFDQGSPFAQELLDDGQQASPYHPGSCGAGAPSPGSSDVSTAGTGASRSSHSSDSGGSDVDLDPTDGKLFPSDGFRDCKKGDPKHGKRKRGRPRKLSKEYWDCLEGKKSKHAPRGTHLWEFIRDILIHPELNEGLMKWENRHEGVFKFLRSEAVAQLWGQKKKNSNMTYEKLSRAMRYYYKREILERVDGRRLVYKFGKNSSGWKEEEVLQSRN
Outline: as §1

[18] = biological target: CRX (Homo sapiens, UniProt O43186 1-299); details: protein: recombinant; tags: N-terminal GST; dsDNA, one strand shown
Chain of CRX (O43186 whole entry): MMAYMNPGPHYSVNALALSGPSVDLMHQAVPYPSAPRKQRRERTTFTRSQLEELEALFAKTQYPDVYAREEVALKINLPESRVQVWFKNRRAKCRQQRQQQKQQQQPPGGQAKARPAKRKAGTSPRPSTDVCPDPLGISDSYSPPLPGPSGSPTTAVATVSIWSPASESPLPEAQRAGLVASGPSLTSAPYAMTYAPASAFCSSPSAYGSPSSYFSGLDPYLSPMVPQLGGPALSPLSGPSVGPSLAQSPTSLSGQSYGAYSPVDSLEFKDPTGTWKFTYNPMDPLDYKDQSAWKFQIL
Outline: as §1

[19] = biological target: ETV1 (Homo sapiens, UniProt P50549 1-477); details: protein: recombinant; tags: N-terminal GST; dsDNA, one strand shown
Chain of ETV1 (P50549 whole entry): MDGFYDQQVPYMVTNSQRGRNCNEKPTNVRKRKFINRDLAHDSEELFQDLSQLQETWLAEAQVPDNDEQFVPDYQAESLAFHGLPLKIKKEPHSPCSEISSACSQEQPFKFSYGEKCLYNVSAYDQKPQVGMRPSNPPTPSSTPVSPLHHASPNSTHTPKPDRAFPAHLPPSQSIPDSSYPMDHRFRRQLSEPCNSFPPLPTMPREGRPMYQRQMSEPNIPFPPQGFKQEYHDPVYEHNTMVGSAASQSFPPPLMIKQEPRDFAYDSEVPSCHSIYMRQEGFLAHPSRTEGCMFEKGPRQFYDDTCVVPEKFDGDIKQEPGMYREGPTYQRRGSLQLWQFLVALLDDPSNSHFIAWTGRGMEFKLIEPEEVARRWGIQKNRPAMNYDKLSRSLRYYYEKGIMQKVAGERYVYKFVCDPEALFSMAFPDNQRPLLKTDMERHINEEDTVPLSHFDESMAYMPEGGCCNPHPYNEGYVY
Outline: as §1

In the case of TATATG, the binding signal [1] is reported as 1.28 fold enrichment (6-mer frequency, TF over GST control), the binding signal [2] is reported as 1.38 fold enrichment (6-mer frequency, TF over GST control) and the binding signal [3] is reported as 1.3 fold enrichment (6-mer frequency, TF over GST control). For the same sequence, the binding signal [4] was 1.36 fold enrichment (6-mer frequency, TF over GST control), the binding signal [5] was 1.43 fold enrichment (6-mer frequency, TF over GST control) and the binding signal [6] was 1.34 fold enrichment (6-mer frequency, TF over GST control). The binding signal [7] was 1.41 fold enrichment (6-mer frequency, TF over GST control), the binding signal [8] was 1.36 fold enrichment (6-mer frequency, TF over GST control) and the binding signal [9] was 1.38 fold enrichment (6-mer frequency, TF over GST control). The binding signal [10] was 1.33 fold enrichment (6-mer frequency, TF over GST control), the binding signal [11] was 1.34 fold enrichment (6-mer frequency, TF over GST control) and the binding signal [12] was 1.28 fold enrichment (6-mer frequency, TF over GST control). For the same sequence, the binding signal [13] was 1.47 fold enrichment (6-mer frequency, TF over GST control), the binding signal [14] was 1.31 fold enrichment (6-mer frequency, TF over GST control) and the binding signal [15] was 1.65 fold enrichment (6-mer frequency, TF over GST control). For the same sequence, the binding signal [16] was 1.25 fold enrichment (6-mer frequency, TF over GST control), the binding signal [17] was 1.46 fold enrichment (6-mer frequency, TF over GST control) and the binding signal [18] was 1.44 fold enrichment (6-mer frequency, TF over GST control). For the same sequence, the binding signal [19] was 1.33 fold enrichment (6-mer frequency, TF over GST control).
